# The supplement of paper PMC8728848
# The full list was thinned out, with the strongest signals kept by preference.
# B1: AT1G73650(15) (Arabidopsis thaliana), F4HRY1 (protein)
# chain: MGTVLDSHFLALTAIVTVIYQFIFFVITALFKFDQVTDFAGSTNFVILAVLTLVLKASWHFRQIVLTLLVVVWGLRLGIFLLMETRILQWGEDRRFDEQRGNIVRLIIFWTLQAVWVWTVSLPLTLVNASDGGGSLKPADVIGWTMETWVFGFLIEAAADQQKLSFKNSPENRGKWCDVGVWKYSRHPNYFGEMETLLWWGIFVAASPVLEGAEYLVIFGPLFLTLLLLFVSGIPLLEASADKKHGNSGAYRSYKKTTSPLILFPRGVYGNLPGWFKTVFLFEFPFYSRNLPQEGRLQNSKEKEVKDD
# Assays:
# Test in all cases: glycan array binding signal (z-score within array); higher = stronger binding
# Conditions in all cases: glycan notation: IUPAC condensed, linker removed
# [1] = target: Fuc(a1-2)Gal(b1-4)GlcNAc(b1-3)[Fuc(a1-2)Gal(b1-4)GlcNAc(b1-6)]GalNAc
# In short: (§1)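 Glycan array data were curated from 3228 arrays in the Consortium for Functional Glycomics database and kept only where the protein sequence was available. Glycan names were converted to IUPAC-condensed notation, and columns mapping to the same glycan were averaged. The binding signal is a within-array Z-score, averaged across arrays of the same protein sequence at different concentrations or buffers and across linkers. Negative Z-scores can be read as non-binding.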
# [2] = target: Fuc(a1-2)Gal(b1-4)[Fuc(a1-3)]GlcNAc(b1-3)Gal(b1-4)[Fuc(a1-3)]GlcNAc(b1-3)Gal(b1-4)[Fuc(a1-3)]GlcNAc
# In short: as §1
# [3] = target: Fuc(a1-2)[Gal(a1-3)]Gal(b1-4)[Fuc(a1-3)]GlcNAc
# In short: as §1
# [4] = target: Fuc(a1-2)[GalNAc(a1-3)]Gal(b1-3)GlcNAc(b1-3)GalNAc
# In short: as §1
# [5] = target: Fuc(a1-2)[GalNAc(a1-3)]Gal(b1-4)Glc
# In short: as §1
# [6] = target: Fuc(a1-2)[GalNAc(a1-3)]Gal(b1-4)GlcNAc(b1-3)[Fuc(a1-2)[GalNAc(a1-3)]Gal(b1-4)GlcNAc(b1-6)]GalNAc
# In short: as §1
# [7] = target: Fuc(a1-3)[Gal(b1-4)]Glc6S
# In short: as §1
# [8] = target: Fuc(a1-3)[Gal3S(b1-4)]GlcNAc
# In short: as §1
# [9] = target: Fuc(a1-3)[GalNAc(b1-4)]GlcNAc6S
# In short: as §1
# Gal(a1-3)Gal(b1-4)Glc = target: Gal(a1-3)Gal(b1-4)Glc
# In short: as §1
# [10] = target: Gal(a1-3)Gal(b1-4)GlcNAc(b1-6)GalNAc
# In short: as §1
# [11] = target: Gal(a1-3)[Gal(a1-4)]Gal(b1-4)GlcNAc
# In short: as §1
# [12] = target: Gal(b1-3)GalNAc(b1-4)Gal(b1-4)Glc
# In short: as §1
# [13] = target: Gal(b1-3)GlcNAc(b1-2)Man(a1-3)[GlcNAc(b1-4)][Gal(b1-3)GlcNAc(b1-2)Man(a1-6)]Man(b1-4)GlcNAc(b1-4)GlcNAc
# In short: as §1
# [14] = target: Gal(b1-3)[Fuc(a1-4)]GlcNAc(b1-3)Gal(b1-4)[Fuc(a1-3)]GlcNAc
# In short: as §1
# [15] = target: Gal(b1-4)GalNAc(a1-3)[Fuc(a1-2)]Gal(b1-4)GlcNAc
# In short: as §1
# Gal(b1-4)Glc6S = target: Gal(b1-4)Glc6S
# In short: as §1
# [16] = target: Gal(b1-4)GlcNAc(b1-2)Man(a1-6)[Man(a1-3)]Man(b1-4)GlcNAc(b1-4)GlcNAc
# In short: as §1
# [17] = target: Gal(b1-4)GlcNAc(b1-2)[Gal(b1-4)GlcNAc(b1-6)]Man(a1-6)[Gal(b1-4)GlcNAc(b1-2)Man(a1-3)]Man(b1-4)GlcNAc(b1-4)[Fuc(a1-6)]GlcNAc
# In short: as §1
# [18] = target: Gal(b1-4)GlcNAc(b1-2)[Gal(b1-4)GlcNAc(b1-6)]Man(a1-6)[GlcNAc(b1-4)][Gal(b1-4)GlcNAc(b1-2)Man(a1-3)]Man(b1-4)GlcNAc(b1-4)GlcNAc
# In short: as §1
# [19] = target: Gal(b1-4)GlcNAc(b1-3)Gal(b1-4)GlcNAc(b1-3)Gal(b1-4)GlcNAc(b1-3)Gal(b1-4)GlcNAc(b1-2)[Gal(b1-4)GlcNAc(b1-3)Gal(b1-4)GlcNAc(b1-3)Gal(b1-4)GlcNAc(b1-3)Gal(b1-4)GlcNAc(b1-6)]Man(a1-6)[Gal(b1-4)GlcNAc(b1-3)Gal(b1-4)GlcNAc(b1-3)Gal(b1-4)GlcNAc(b1-3)Gal(b1-4)GlcNAc(b1-2)Man(a1-3)]Man(b1-4)GlcNAc(b1-4)[Fuc(a1-6)]GlcNAc
# In short: as §1
# [20] = target: Gal3S(b1-4)[Fuc(a1-3)]GlcNAc6S
# In short: as §1
# Gal3S6S(b1-4)GlcNAc6S = target: Gal3S6S(b1-4)GlcNAc6S
# In short: as §1
# Gal4S(b1-4)GlcNAc = target: Gal4S(b1-4)GlcNAc
# In short: as §1
# Gal4S6S(b1-4)GlcNAc = target: Gal4S6S(b1-4)GlcNAc
# In short: as §1
# Gal6S(b1-3)GlcNAc6S = target: Gal6S(b1-3)GlcNAc6S
# In short: as §1
# GalNAc(b1-4)GlcNAc = target: GalNAc(b1-4)GlcNAc
# In short: as §1
# GalNAc(b1-4)GlcNAc6S = target: GalNAc(b1-4)GlcNAc6S
# In short: as §1
# GalNAc6S(b1-4)GlcNAc = target: GalNAc6S(b1-4)GlcNAc
# In short: as §1
# [21] = target: GlcNAc(b1-2)Man(a1-3)[GlcNAc(b1-2)Man(a1-6)]Man(b1-4)GlcNAc(b1-4)GlcNAc
# In short: as §1
# [22] = target: GlcNAc(b1-2)[GlcNAc(b1-6)]Man(a1-6)[GlcNAc(b1-2)Man(a1-3)]Man(b1-4)GlcNAc(b1-4)[Fuc(a1-6)]GlcNAc
# In short: as §1
# [23] = target: GlcNAc(b1-2)[GlcNAc(b1-6)]Man(a1-6)[GlcNAc(b1-4)][GlcNAc(b1-2)Man(a1-3)]Man(b1-4)GlcNAc(b1-4)GlcNAc
# In short: as §1
# [24] = target: GlcNAc(b1-4)[GlcNAc(b1-6)]GalNAc
# In short: as §1
# GlcNAc(b1-6)GalNAc = target: GlcNAc(b1-6)GalNAc
# In short: as §1
# [25] = target: GlcNAc6S(b1-3)Gal(b1-4)GlcNAc
# In short: as §1
# [26] = target: Man(a1-2)Man(a1-2)Man(a1-6)[Man(a1-3)]Man
# In short: as §1
# [27] = target: Man(a1-2)Man(a1-6)[Man(a1-3)]Man(a1-6)[Man(a1-2)Man(a1-2)Man(a1-3)]Man
# In short: as §1
# [28] = target: Man(a1-3)[Man(a1-6)]Man(a1-6)[Man(a1-3)]Man(b1-4)GlcNAc(b1-4)GlcNAc
# In short: as §1
# [29] = target: Neu5Ac(a2-3)Gal(b1-3)GlcNAc(b1-6)GalNAc
# In short: as §1
# [30] = target: Neu5Ac(a2-3)Gal(b1-3)[GlcNAc(b1-6)]GalNAc
# In short: as §1
# [31] = target: Neu5Ac(a2-3)Gal(b1-4)GlcNAc(b1-3)Gal(b1-4)[Fuc(a1-3)]GlcNAc
# In short: as §1
# [32] = target: Neu5Ac(a2-3)Gal(b1-4)[Fuc(a1-3)]GlcNAc(b1-3)Gal
# In short: as §1
# [33] = target: Neu5Ac(a2-3)Gal6S(b1-4)[Fuc(a1-3)]GlcNAc
# In short: as §1
# [34] = target: Neu5Ac(a2-6)Gal(b1-4)GlcNAc(b1-2)Man(a1-3)Man(b1-4)GlcNAc(b1-4)GlcNAc
# In short: as §1
# [35] = target: Neu5Ac(a2-6)Gal(b1-4)GlcNAc(b1-6)GalNAc
# In short: as §1
# [36] = target: Neu5Ac(a2-8)Neu5Ac(a2-8)Neu5Ac
# In short: as §1
# Neu5Gc(a2-6)GalNAc = target: Neu5Gc(a2-6)GalNAc
# In short: as §1
binder,measurement,setting,value
B1,glycan array binding signal (z-score),[1],2.33
same,glycan array binding signal (z-score),[2],-0.048
same,glycan array binding signal (z-score),[3],-0.438
same,glycan array binding signal (z-score),[4],0.226
same,glycan array binding signal (z-score),[5],-0.567
same,glycan array binding signal (z-score),[6],-0.573
same,glycan array binding signal (z-score),[7],2.65
same,glycan array binding signal (z-score),[8],3.17
same,glycan array binding signal (z-score),[9],-0.217
same,glycan array binding signal (z-score),Gal(a1-3)Gal(b1-4)Glc,3.4
same,glycan array binding signal (z-score),[10],-0.542
same,glycan array binding signal (z-score),[11],3.43
same,glycan array binding signal (z-score),[12],3.21
same,glycan array binding signal (z-score),[13],-0.213
same,glycan array binding signal (z-score),[14],-0.287
same,glycan array binding signal (z-score),[15],-0.354
same,glycan array binding signal (z-score),Gal(b1-4)Glc6S,2.95
same,glycan array binding signal (z-score),[16],-0.586
same,glycan array binding signal (z-score),[17],1.65
same,glycan array binding signal (z-score),[18],-0.494
same,glycan array binding signal (z-score),[19],-0.173
same,glycan array binding signal (z-score),[20],1.88
same,glycan array binding signal (z-score),Gal3S6S(b1-4)GlcNAc6S,0.919
same,glycan array binding signal (z-score),Gal4S(b1-4)GlcNAc,-0.333
same,glycan array binding signal (z-score),Gal4S6S(b1-4)GlcNAc,-0.444
same,glycan array binding signal (z-score),Gal6S(b1-3)GlcNAc6S,-0.282
same,glycan array binding signal (z-score),GalNAc(b1-4)GlcNAc,4.01
same,glycan array binding signal (z-score),GalNAc(b1-4)GlcNAc6S,-0.402
same,glycan array binding signal (z-score),GalNAc6S(b1-4)GlcNAc,0.513
same,glycan array binding signal (z-score),[21],-0.569
same,glycan array binding signal (z-score),[22],0.047
same,glycan array binding signal (z-score),[23],-0.322
same,glycan array binding signal (z-score),[24],-0.41
same,glycan array binding signal (z-score),GlcNAc(b1-6)GalNAc,-0.154
same,glycan array binding signal (z-score),[25],-0.641
same,glycan array binding signal (z-score),[26],-0.361
same,glycan array binding signal (z-score),[27],-0.508
same,glycan array binding signal (z-score),[28],-0.566
same,glycan array binding signal (z-score),[29],3.42
same,glycan array binding signal (z-score),[30],-0.402
same,glycan array binding signal (z-score),[31],1.23
same,glycan array binding signal (z-score),[32],-0.714
same,glycan array binding signal (z-score),[33],-0.428
same,glycan array binding signal (z-score),[34],-0.274
same,glycan array binding signal (z-score),[35],7.33
same,glycan array binding signal (z-score),[36],2.92
same,glycan array binding signal (z-score),Neu5Gc(a2-6)GalNAc,3.69
